Structures are written as SMILES. The whole screen tested about 2,500 compounds, of which about 1,100 (44%) were called active. The set was probably picked from earlier hits. Some of the results follow. Unmarked numbers belong to inactive results.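 Rule for the calls: active = inhibition above 50% at 4 µM in the single-point screen; inactive = inhibition of 50% or less.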

A short description of this assay: blockers of TNF-a NF-kB luciferase induction – cell-based, HEK293T NF-kB-Luc, luminescence, selectivity assay for NOD1/NOD2 signaling inhibitor project, primary screen (AID 1852). Conditions: TNF-a induced, 14 h, at 4 µM, stronger effect = higher value.
Regarding `COc1cc(/C=C2\C(=N)N3N=C(S(C)(=O)=O)SC3=NC2=O)ccc1OCCOc1ccccc1C`, the inhibition is -26.4%.
In the case of `Cc1cccc(N2CCN(C(=O)C3CCN(c4ncnc5c4nc4n5CCCCC4)CC3)CC2C)c1` (stereo not drawn), the inhibition is 33.7%.
Regarding `Cc1c(O)ccc(/C=N/Nc2nc(-c3cccnc3)nc3ccccc23)c1O`, the inhibition is -60%.
To `COc1ccc(-n2c(C)cc(C(=O)CSc3nnc(-c4cccs4)o3)c2C)cc1` belongs 71.7% (active); to `COc1ccc2cc3c(N)nn(C(=O)c4ccccc4[N+](=O)[O-])c3nc2c1`, 79.5% (active); to `O=C(c1ccc(S(=O)(=O)c2ccccc2Cl)c([N+](=O)[O-])c1)N1CCN(Cc2ccccc2)CC1`, 56.1% (active).
For `Cc1nc(N2CCC(C)CC2)c2c(C)c(C(=O)Nc3cc(F)ccc3C)sc2n1`, the inhibition is -61.2%.
To `O=[N+]([O-])c1cccc(S(=O)(=O)NCc2ccncc2)c1` belongs 42.3%; to `O=C(Nc1ccc(Cl)cc1)OCc1cncs1`, -60.4%; to `COc1cccc(C(NC(C)=O)c2ccc3cccnc3c2O)c1` (stereo not drawn), 57.3% (active).
To `COc1ccc(/C=C/C(O)=C2/C(=O)N(C)C3(C)CC2c2ccccc2O3)cc1` (stereo not drawn) belongs -8.9%.
The value for `O=C(/C(=C/c1cccc(Cl)c1)c1nc2ccccc2[nH]1)c1ccccc1` was 31.9%.
On to `CCn1c(/C=C/c2cc(Br)ccc2O)nc2ccccc2c1=O`, for which the inhibition was -6.3%.
The value for `COc1ccc(-c2c(C(F)(F)F)[nH]n3c(=O)cc(-c4ccccc4)nc23)cc1` was 55.7% (active); that for `CC(C)(C)OC(=O)NCCc1nnc(S(=O)(=O)Cc2ccc(Cl)cc2Cl)o1` was 45.3%.
To `COc1ccccc1OCC(=O)OC/C(O)=C(\C#N)c1nc2ccccc2[nH]1` belongs 98.2% (active).
The value for `O=C(O)CSc1cc(NS(=O)(=O)c2ccc(Cl)cc2)c2ccccc2c1O` was 93.9% (active); that for `CC(=O)c1ccc(N2CCN(C(=S)Nc3ccc(Oc4ccccc4)cc3)CC2)cc1` was 41.5%; that for `COc1ccccc1-c1nc(C#N)c(N2CCN(c3cccc(Cl)c3)CC2)o1` was -20.8%.
Turning to `O=C(Nc1ccc(N2CCCC2)c(Cl)c1)c1ccc([N+](=O)[O-])o1`, the inhibition was -26.1%.
The value for `C/C(=N\Nc1ncnc2sc(C)c(C)c12)c1ccccn1` was 103% (active).
Take `CC(=O)n1c(Cl)c(NC(=O)CCl)c2ccccc21`: the inhibition was 82.1% (active).
The value for `O=C(Nc1sc2c(c1C(=O)O)CCCC2)c1ccc(Cl)cc1` was 29.8%; that for `Fc1cc(F)c2nc(Nc3nc4c(F)cccc4s3)sc2c1` was -17.5%.
The value for `COc1cccc(C(=O)Nc2ccc(Oc3cccc(C(F)(F)F)c3)nc2)c1` was 53.3% (active); that for `COc1ccc(/C=C/C(=O)C2CC2)cc1Cn1nc(C)c([N+](=O)[O-])c1C` was 36.6%.
On to `O=[N+]([O-])c1cc(Cl)cc(/C=N\Nc2ccccn2)c1O`, for which the inhibition is 48.8%.
Regarding `CCCCCCCCCn1c2c(c(=N)c3c1CCC3)CCC2`, the inhibition was 74.8% (active).
The value for `CC(C)CC[n+]1ccccc1/C=C/c1ccc(N(C)C)cc1` was 74.3% (active); that for `C=CCC1(CC=C)CCCN1C(=O)c1cc(COc2cncc(Cl)c2)on1` was 19.5%.
The value for `Cc1cccc(-n2c(SC(C)C(=O)O)nc3sc4c(c3c2=O)CCCC4)c1` (stereo not drawn) was 45.4%; that for `Cc1cccc(-n2c(SCC(=O)N3CCC(C(=O)O)CC3)nc3ccccc3c2=O)c1C` was 74.3% (active); that for `Nc1nc(CCl)nc(Nc2ccc3ccccc3c2)n1` was -13.4%.
Turning to `CC(C)(C)C(=O)Nc1ccc(NC(=O)c2ccco2)nc1`, the inhibition was 98.2% (active).
The value for `COc1ccc(NC(=O)/C(Cl)=C(/Cl)S(=O)Cc2ccc(C)cc2)cn1` (stereo not drawn) was 105% (active).
Take `COc1cc(CNc2ccc3[nH]c(=O)[nH]c3c2)cc(Br)c1OCc1ccccc1F`: the inhibition was 61% (active).
To `NC(=O)c1c(NC(=O)CCCC(=O)O)sc2c1CCCCCC2` belongs 16.7%.
The value for `Cc1cccc(C)c1OCC(=O)OC/C(O)=C(\C#N)c1nc2ccccc2[nH]1` was 101% (active); that for `Cc1nc2cc(NC(=O)c3ccc([N+](=O)[O-])s3)ccc2s1` was 31.8%.
Take `C[C@H]1O[C@@H](O[C@H]2[C@@H](O)C[C@H](O[C@H]3[C@@H](O)C[C@H](O[C@H]4CC[C@@]5(C)[C@H](CC[C@@H]6[C@@H]5C[C@@H](O)[C@]5(C)[C@@H](C7=CC(=O)OC7)CC[C@]65O)C4)O[C@@H]3C)O[C@@H]2C)C[C@H](O)[C@@H]1O`: the inhibition is 104% (active).
The value for `CC1CC(C)C[N+](=C2C=C(N3CCCC3)CC(C)(C)C2)C1` (stereo not drawn) was 49.7%; that for `COc1ccc2[nH]c(=O)c(CN(Cc3cccnc3)S(=O)(=O)c3ccccc3F)cc2c1` was 50.9% (active).
The value for `COc1ccc(OC)c(-c2csc(NC(=O)C3=NNC(=O)CC3)n2)c1` was 37.1%; that for `CC[n+]1ccc(/C=C/c2ccc(N(C)C)cc2)c2ccccc21` was 62.5% (active); that for `Cc1ccc(CS(=O)(=O)c2ncc(Cl)c(C(=O)Nc3nnc(C(C)C)s3)n2)cc1` was 85.6% (active).
Take `Cc1csc2ncnc(N3CCN(C(=S)Nc4ccc(F)cc4F)CC3)c12`: the inhibition was 66.9% (active).
Take `COc1cc(/C=C2\COC/C(=C\c3cc(OC)c(OC)c(OC)c3)C2=O)cc(OC)c1OC`: the inhibition was 106% (active).
To `O=C(/C=C/c1ccco1)NCC1COc2ccccc2O1` (stereo not drawn) belongs -14.9%.
On to `COc1ccc2nc(Nc3nc4ccc(NC(C)=O)cc4s3)sc2c1`, for which the inhibition was -14.1%.
To `Cc1ccc(Nc2nc(N)nc(CCl)n2)cc1` belongs -3.9%; to `O=C(N/N=C/c1cc(Br)c(Br)s1)c1ccncc1`, 2.7%; to `Cc1ccc(-n2ncc(Br)c(Br)c2=O)cc1`, 105% (active).
`Cc1ccc(C)c(N2CCN(C(=O)CCCCCn3c(=S)[nH]c4ccc(N5CCOCC5)cc4c3=O)CC2)c1`: the inhibition is 96.5% (active).
The value for `NC(=O)c1c(NC(=O)C(=O)N2CCOCC2)sc2c1CCCC2` was 29.8%.
The value for `Cc1c(C(=O)N/N=C/c2c(O)ccc3ccccc23)nnn1-c1nonc1N` was 89% (active).
The value for `C/C(=N\NC(=O)c1ccc(Cl)cc1)c1ccccn1` was 103% (active); that for `CCOC(=O)/C=C/C(=O)Nc1ccc(S(=O)(=O)N(C)c2ccccc2)cc1` was -15.6%; that for `O=C(COc1ccc2c(-c3ccccc3)cc(=O)oc2c1)Nc1ccc(CCO)cc1` was 44.2%.
In the case of `O=C(N/N=C/c1ccccn1)c1ccc(Cl)cc1`, the inhibition was -21.2%.
The value for `CCCCCn1c(SCCc2ccccc2)nc2c1c(=O)[nH]c(=O)n2C` was 31.3%; that for `CCOc1ccccc1CNC(=O)Cn1nc(C)c2c(C)n(-c3ccc(C)cc3)nc2c1=O` was 55% (active); that for `O=S(=O)(Nc1ccc(O)c2ccccc12)c1ccc(Br)cc1` was 101% (active).
To `CCN(Cc1ccncc1)C(=O)CC1C(=O)NCCN1Cc1ccc(F)c(F)c1` (stereo not drawn) belongs 1.3%; to `COc1ccc(O)c(CNn2c(-c3ccc(Br)cc3)nc3ccccc3c2=O)c1`, 12.6%; to `O=C(/C=C/c1ccc([N+](=O)[O-])s1)N1CCCCC1`, 54.6% (active).
To `COc1ccccc1OCCCOc1cccc(/C=C2\SC(=O)NC2=O)c1` belongs 3.3%; to `O=C(CN1C(=O)c2ccccc2S1(=O)=O)N1CCc2ccccc21`, 70.7% (active).
Regarding `COC(=O)c1sc(NC(=O)c2cc(-c3ccccc3)nc3ccccc23)c(C#N)c1C`, the inhibition was 75.2% (active).
To `Cc1cc(NC(=O)CCS(=O)(=O)c2nc(-c3ccccc3)cc(C(F)(F)F)n2)no1` belongs 46.7%; to `CCOc1cccc2sc(NC(=O)CCS(=O)(=O)c3ccccc3)nc12`, -6.7%; to `O=C(NCc1cccnc1)/C(=C\c1ccc(-c2cccc(Cl)c2)o1)S(=O)(=O)c1ccccc1`, 91.5% (active).
The value for `Cc1ccc(S(=O)Cc2ccc(C(=O)N3CCN(C4CCCCC4)CC3)o2)cc1` (stereo not drawn) was -23.1%; that for `Cc1cc(C(=O)CSc2nc3ccccc3c(=O)n2C)c(C)n1CC1CCCO1` (stereo not drawn) was 65.9% (active); that for `Cc1ccc(C)c(OCc2cc(C(=O)NC3CCN(Cc4ccccc4)CC3)no2)c1` was 22.7%.
The value for `Cc1ccccc1Nc1nc(N)nc(CCl)n1` was 24.8%.
As for `CCOc1ccc(/C=N/NC(=O)C(O)c2ccccc2)c(O)c1` (stereo not drawn), the inhibition was 45.4%.
To `COCCCn1c(=O)c2sccc2n(Cc2cccc(C)c2)c1=O` belongs 29.7%; to `Oc1ccc(/C=N/Nc2nccnc2Cl)c(O)c1`, 39.8%; to `Cc1nc([N+](=O)[O-])c(Br)n1Cc1ccccc1`, 22.9%.
For the compound `Nc1nn2c(-c3ccccc3)cc(=O)[nH]c2c1N=Nc1ccc(Br)cc1`, the inhibition is 78.7% (active).
The value for `O=C(CN1C(=O)c2cccnc2Oc2ccc(Cl)cc21)NCCCc1ccccc1` was 12%.
The value for `O=C(O)C(Cc1ccccc1)N1C(=O)/C(=C/c2cccc3ccccc23)SC1=S` (stereo not drawn) was 31.7%; that for `Fc1ccc(NC(=S)Nc2nccs2)cc1` was 73.6% (active); that for `COc1cccc2cc(C(=O)C3=C(O)C(=O)N(c4cc(C)on4)C3c3cccs3)oc12` (stereo not drawn) was -0.9%.
To `C=C(CCC(=O)c1ccccc1)C(=O)c1ccccc1` belongs -0.6%; to `COc1ccc(CNC(=O)c2ccc3ccccc3n2)cc1OC`, 38%.
As to `O=C1/C(=C/c2ccc(O)c([N+](=O)[O-])c2)SC(=S)N1Cc1ccccc1`, the inhibition was 88.5% (active).
The value for `C/C(=N\NC(=O)c1ccc(Cl)cc1)c1ccc(Br)s1` was 9.8%; that for `COCC1CCN(C(=O)c2cc(COc3ccc4ncccc4c3)on2)CC1` was 40.2%; that for `CCn1c(Oc2ccccc2F)nc2c1c(=O)n(C)c(=O)n2C` was 69.1% (active).
The value for `COc1cc(CNc2ccc3[nH]c(=O)[nH]c3c2)ccc1OCc1ccccc1Cl` was 31.1%; that for `COc1ccc(NS(=O)(=O)c2ccc(NC(=O)c3ccc(CN4CCOCC4)cc3)cc2)cc1` was 37.6%.
For `COc1ccc(-c2csc3ncnc(NCCO)c23)cc1`, the inhibition is 49.8%.

One may read the inhibition as the relative decrease from the control value, in per cent.

These data come from PubChem BioAssay AID1852 (Sanford-Burnham Center for Chemical Genomics, 2009).
